High-throughput results from PubChem BioAssay.
SUMO Mot1 rescue – yeast Mot1-301 growth rescue at high temperature, primary screen, SUMOylation pathway inhibitor project, S. cerevisiae, ATP luminescence, 38.5C. growth rescue, % at 18.8 µM. AID 2716, 2010. S. cerevisiae Mot1-301 growth rescue; percent above DMSO median, 100 means doubled. actives 1% (n = 320,000);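 active = every valid replicate shows activation above 250% relative to neutral control wells; inactive = the rest, any valid replicate at or below 250%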
M18AAP inhibitor – PfM18AAP inhibitors, malaria aminopeptidase, primary screen, biochemical, QFRET, recombinant enzyme; inhibition, % at 7.35 µM; M18 aspartyl aminopeptidase (Plasmodium falciparum 3D7); AID 1822, 2009; H-Glu-NHMec fluorogenic cleavage; actives 1.2% (n = 290,000);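 active = inhibition above the campaign mean inhibition over all tested compounds plus 3 SD, cut at about 28% in these data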
ALR H2O2 inh – inhibitors of human ALR sulfhydryl oxidase, primary screen, biochemical, H2O2 detection, HRP-luminol luminescence, single point; FAD-linked sulfhydryl oxidase ALR (Homo sapiens), P55789; purified ALR, DTT oxidation; inhibition, % (concentration not given with the values); actives 3.8% (n = 290,000);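 active = mean replicate inhibition above about 79%, with every replicate also reaching it, limit read from the data; inconclusive = only one of the two criteria met; inactive = mean below limit and not every replicate reaching it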
Target sequence (P55789 whole entry, looked up): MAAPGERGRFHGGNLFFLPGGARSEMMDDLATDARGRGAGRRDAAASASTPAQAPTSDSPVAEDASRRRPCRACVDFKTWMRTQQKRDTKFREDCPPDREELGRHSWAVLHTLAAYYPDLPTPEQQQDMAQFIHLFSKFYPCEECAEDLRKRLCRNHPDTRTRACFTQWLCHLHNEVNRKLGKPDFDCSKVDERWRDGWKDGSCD
HIF activator – HIF pathway transcriptional activators, primary screen, cell-based, U2OS HRE-luciferase, luminescence | U2OS HRE-luciferase reporter; normalized: DMSO 0%, desferrioxamine 100% | activation, % at 7.5 µM (by protocol) | actives 0.32% (n = 300,000) | AID 1910, 2009;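 active = mean activation of at least 10% of the iron chelator positive control signal, with at least half of replicates also reaching 10%; inconclusive = mean and replicate majority disagree about reaching 10%; inactive = mean and most replicates under 10%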
Of the large screens only hits and unclear results are named; the others gave an inactive call. Rows were chosen to be rich in hits. Some 5.3% of all compounds tested hit in one or more screens of this group.

CCN1C(=O)/C(=C/N(C)C)c2ccccc21	ALR H2O2 inh 99.2
O=C(NCc1ccccc1Cl)C1(S(=O)(=O)c2ccc(Cl)cc2)CC1	none (no result: ALR H2O2 inh)
O=C(O)/C=C/c1ccc2c(-c3ccccc3)onc2c1	ALR H2O2 inh 93
CCc1nnc(NS(=O)(=O)c2ccc(NC(=S)NC(=O)c3ccc(F)cc3)cc2)s1	none
O=C(c1ccccc1)c1c(O)cc(-c2ccccc2)oc1=O	none
Cc1ccc(C(=O)N/C(=C/c2ccco2)C(=O)Nc2cccc(C(=O)O)c2)cc1	M18AAP inhibitor 30, ALR H2O2 inh inconclusive
Cc1[nH]c2ccccc2c1C(=O)C(C)OC(=O)c1ccc(NC(=O)CC#N)cc1 (configuration not stated)	ALR H2O2 inh 100 (no result: M18AAP inhibitor)
COc1ccc(CC(=O)N2CCN=C2SCc2cccc([N+](=O)[O-])c2)cc1	ALR H2O2 inh 99 (no result: SUMO Mot1 rescue)
COc1cc2c(cc1O)CC[C@@H]1[C@@H]2CC[C@]2(C)[C@@H](O)CC[C@@H]12	ALR H2O2 inh 99.1
Cc1ccc(-c2csc(Nc3ccccc3)[n+]2CCc2ccccc2)cc1	none
CC(=O)NC(c1cccc([N+](=O)[O-])c1)c1ccc2cccnc2c1O (configuration not stated)	HIF activator 231
COc1ccc(N2CCN(C(=O)CCc3nnc4ccc(N5CCC(C)CC5)nn34)CC2)cc1	ALR H2O2 inh 90
O=C(NNc1c2ccccc2nc2ccccc12)c1cccc(O)c1	ALR H2O2 inh 98.8
Nc1nc(COC(=O)c2ccc3c(c2)OCCO3)nc(Nc2ccccc2)n1	none (no result: M18AAP inhibitor, HIF activator)
COc1cc(/C=N/n2cnnc2)ccc1OC(=O)c1cccnc1	none (no result: ALR H2O2 inh)
Cc1ccc(N(CC(=O)NCc2ccc3c(c2)OCO3)S(=O)(=O)c2c(C)noc2C)cc1	ALR H2O2 inh 97
CCN(CCNC(=O)CC1Oc2ccccc2NC1=O)c1ccccc1 (configuration not stated)	ALR H2O2 inh 97 (no result: HIF activator)
C=CCN(CC=C)C(=O)C1CCN(S(=O)(=O)c2ccc(-n3cnnn3)cc2)CC1	none
CC1(C)Cc2c(sc3ncnc(N)c23)CO1	none
COC(=O)c1cccc(NC(=O)CSc2nc(=O)cc(N)n2-c2ccccc2)c1	ALR H2O2 inh 98
Nc1cccc(NC(=O)c2ccco2)c1	ALR H2O2 inh 99
Cn1nc(C(=O)NCC(=O)Nc2ccc(F)c(F)c2F)c2ccccc2c1=O	none (no result: M18AAP inhibitor, HIF activator)
O=C(CSc1nnc(NC(=O)c2c(F)cccc2F)s1)NCc1ccc(F)cc1	SUMO Mot1 rescue 670 (no result: M18AAP inhibitor)
CCC(CC)NC(=O)CO/N=C/c1ccccc1OC(F)F	none
CC(C)NC(=O)c1cc2nc(-c3ccco3)cc(C(F)(F)F)n2n1	none
O=C(Cc1ccccc1)NCC(=O)OCC(=O)c1ccccc1Cl	ALR H2O2 inh 77
COc1ccc(S(=O)(=O)Nc2nnc(Cc3ccc(OC)c(OC)c3)s2)cc1	ALR H2O2 inh 98
Cc1cc(C)c2cc(CN(CC3CCCO3)C(=O)NC3CCCCC3)c(=O)[nH]c2c1 (configuration not stated)	none (no result: SUMO Mot1 rescue, ALR H2O2 inh, HIF activator)
Cc1c(Br)cc(C(=O)NCc2ccco2)c(C)c1C	ALR H2O2 inh 98
CC(=O)c1ccc(-n2nnnc2SCC(=O)Nc2cccc(NC(=O)c3ccco3)c2)cc1	ALR H2O2 inh 99
CCONc1ncnc2nonc12	none
Cc1ccc(C)c(S(=O)(=O)N2CCN(C(=O)[C@H](Cc3ccccc3)NC(=O)c3ccco3)CC2)c1	none (no result: M18AAP inhibitor, HIF activator)
COc1ccc(Cc2noc(CN(C)CC(O)c3ccccc3)n2)cc1OC (configuration not stated)	none
Cc1cccc(CSc2nnc(CCCCCNC(=O)OC(C)(C)C)o2)c1	none
Cc1ccc(C(=O)N2CCCC(c3nc4c(nnn4Cc4ccccc4)c(=O)[nH]3)C2)cc1 (configuration not stated)	none (no result: ALR H2O2 inh)
S=c1[nH]cc(-c2ccc(Cl)cc2)n1Cc1ccccc1	none
CCc1nc(N[C@@H](Cc2c[nH]c3ccccc23)C(=O)O)c2oc3ccccc3c2n1	ALR H2O2 inh 89
CCOc1cccc(/C=N/NC(=O)c2cccnc2)c1O	ALR H2O2 inh inconclusive
O=C1CCCC2=C1C(c1cccc(O)c1)c1c(ccc3ncccc13)N2 (configuration not stated)	none
CN(C)C(=O)CSc1ccccc1C(=O)OCC(=O)NC1CC1	none (no result: M18AAP inhibitor, HIF activator)
COc1cccc(/C=N/c2oc(-c3ccccc3)cc2C#N)c1O	ALR H2O2 inh 85.8
CCc1[nH]nc(C(=O)N2CCCC(Nc3ccc(C(C)C)cc3)C2)c1C (configuration not stated)	ALR H2O2 inh 95
COc1cc(C(C2C(=O)CC(C)(C)CC2=O)C2C(=O)CC(C)(C)CC2=O)ccc1O	none
Cc1ccc(C2(C)NC(=O)N(CC(=O)Nc3ccccc3N3CCCCC3)C2=O)cc1 (configuration not stated)	none (no result: M18AAP inhibitor)
Cc1ccc(-n2c(Cc3ccccc3)n[nH]c2=S)cc1	ALR H2O2 inh 92 (no result: SUMO Mot1 rescue)
CCn1c(SCC(=O)NNC(=S)Nc2ccc(C)cc2)nnc1-c1ccc(Cl)cc1	ALR H2O2 inh 96.5
CNC(=S)NNC(=O)c1ccc(=O)n(Cc2ccc(Cl)cc2Cl)c1	none
CC(C)(C)N1CC(C(=O)Nc2cccc(Cl)c2Cl)CC1=O (configuration not stated)	none (no result: ALR H2O2 inh)
CCNC(=O)NC(=O)CSc1ccc(S(=O)(=O)N2CCOCC2)cn1	none (no result: M18AAP inhibitor, HIF activator)
COc1ccc(-c2cnnc(N/N=C/c3ccc(O)c(O)c3)n2)cc1	M18AAP inhibitor 48 (no result: ALR H2O2 inh)
COc1ccc(-c2n[nH]c(=S)o2)c(OC)c1	ALR H2O2 inh 90
O=C(CSc1nncc2ccccc12)Nc1ccc(C(=O)O)cc1	ALR H2O2 inh 100
O=C(NCC(=O)N1CCN(c2ccccc2O)CC1)c1ccc2c(c1)OCO2	none
C=CCn1c(-c2ccccc2[N+](=O)[O-])n[nH]c1=S	ALR H2O2 inh 89
Cc1ccc(-c2nc(CSCC(=O)NCCCN3CCOCC3)c(C)o2)cc1	ALR H2O2 inh 97
Cc1cccc(-c2nc3sc(C)cc3c(=O)o2)c1	ALR H2O2 inh 97.3
Cc1ccc2c(c1)-n1c(nc3cc(F)ccc3c1=O)C(Cc1ccc(O)cc1)NC2=O (configuration not stated)	none (no result: M18AAP inhibitor, HIF activator)
COc1cccc(C2C(C(=O)c3ccco3)=C(O)C(=O)N2CCN(C)C)c1OC (configuration not stated)	SUMO Mot1 rescue 469.6
COc1ccc(-n2c(SCC(=O)Nc3ccc(NC(C)=O)cc3)nc3ccccc3c2=O)cc1	none (no result: ALR H2O2 inh)
CCn1c(=O)c([N+](=O)[O-])c(NCC2CCCO2)c2ccccc21 (configuration not stated)	none (no result: ALR H2O2 inh)
CC1CC/C(=N/Nc2ccccc2)C(=O)N1 (configuration not stated)	ALR H2O2 inh 99
COc1ccc(C2(O)CCN(CC(=O)Nc3nc(-c4ccccc4)cs3)CC2)cc1	none
CC(=O)N1CCN=C1SCc1cccc(C(F)(F)F)c1	ALR H2O2 inh 99 (no result: SUMO Mot1 rescue)
Cc1ccc(CSc2nnc(CCCCCNC(=O)OC(C)(C)C)o2)cc1	HIF activator 14
N#Cc1nc(-c2cccc3ccccc23)oc1NCCN1CCOCC1	none
